Screening data from PubChem BioAssay.
An excerpt weighted towards active compounds, which were near 0.8% of everything screened.
TRHR enhancer = allosteric enhancers of human TRH receptor. 360,000 tested, 0.66% active. P34981. enhancement, % at 2 µM. AID 493056. TRHR cells, fluo-8 calcium fluorescence, EC20 TRH enhancement; in the data active = enhancement above about 30%
Target sequence (P34981 whole entry, looked up): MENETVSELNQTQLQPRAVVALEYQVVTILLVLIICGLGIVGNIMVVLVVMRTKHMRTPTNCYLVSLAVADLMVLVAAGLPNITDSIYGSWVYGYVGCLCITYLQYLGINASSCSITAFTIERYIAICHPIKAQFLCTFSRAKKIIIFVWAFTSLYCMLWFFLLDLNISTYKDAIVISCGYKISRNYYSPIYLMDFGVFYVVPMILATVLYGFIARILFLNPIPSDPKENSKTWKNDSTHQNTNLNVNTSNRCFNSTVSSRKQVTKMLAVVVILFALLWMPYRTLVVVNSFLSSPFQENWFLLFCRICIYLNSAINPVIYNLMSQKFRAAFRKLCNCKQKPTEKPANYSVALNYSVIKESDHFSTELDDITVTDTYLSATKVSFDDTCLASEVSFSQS
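TRHR-expressing cells loaded with fluo-8 calcium dye were read kinetically (ex 480/em 530) during compound addition, then stimulated with an EC20 of TRH (10 nM final). Enhancement of the Gq-mediated intracellular calcium response was scored.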
TRHR agonist = activates the human TRH receptor | TRHR cells, calcium flux fluo-8, FDSS agonist mode | activation, % at 2 µM | 360,000 tested, 0.18% active | AID 493084; in the data active = activation above about 30%
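Steps: seed TRHR cells overnight; add fluo-8 no-wash Ca dye, RT 30 min–1.5 h; record 10 s baseline; pin-transfer compounds; monitor fluorescence 1 cycle/s for the agonist window. Calcium increases flag candidate agonists.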
TRPML1 blocker = human mucolipin-1 channel inhibition; TRPML1-inducible cells, Ca2+ dye fluorescence, FDSS; active compounds read low; inhibition of EC80 agonist-evoked calcium signal; Q9GZU1; activity change, negative = inhibition, % (no concentration beside the values); 390,000 tested, 0.02% active; AID 624415; in the data active = activity change below about -50%; inconclusive = between about -30% and that limit;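 also: stimulus is agonist 54-4 at its EC80 concentration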
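Tet-induced TRPML1-DL cells loaded with Ca8 no-wash calcium dye were read kinetically on FDSS. Compound addition was followed by EC80 agonist 54-4 (4 uM final); inhibition was read over 110 s.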
GRP78 ERSR act = induces the endoplasmic reticulum stress response in human glioma cells. 420,000 tested, 0.02% active. U87-MG GRP78 promoter luciferase reporter, 16 h. Potency, µM, actives largely listed as activators; active = well fitted activation curve with a large enough effect; inconclusive = small, poorly fitted or top-dose-only effect; inactive = no such curve, though single readings can be large or run the other way; also: series mostly up to about 76 µM; nearly all actives have a fitted effect of over 35% in size
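Stably transfected U87-MG glioma cells carrying a GRP78-based luciferase sensor; 16 h compound incubation. Luminescence end-point read 10 min after Bright-Glo addition at room temperature.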
TRPML1 ag = human mucolipin-1 channel agonism; 410,000 tested, 0.12% active; activation, % (test concentration not listed); TRPML1-expressing cells, Ca2+ dye fluorescence, FDSS; in the data active = activation above about 50%; inconclusive = mostly about 30% to 49%
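Agonist activity was taken from a 110 s kinetic Ca2+ dye read on the FDSS after pinning compounds onto TRPML1-DL cells. The cells were seeded at 1,500/well with Tet inducer, incubated about 16 h, then dye-loaded at room temperature.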
Each line names hits and unclear results; the compound was inactive in the other large screens; ! = a repeat was not active.

COc1cccc(NS(=O)(=O)c2c(C(=O)N3CCCCCC3)c(C)n(C)c2C)c1	TRHR enhancer 33
CCc1cccc(NC(=O)CCS(=O)(=O)c2ccc3c(c2)NC(=O)CO3)c1	none
Cc1ccc(Cn2ccc(NC(=O)CCSc3nc(-c4ccco4)cc(C(F)(F)F)n3)n2)cc1	TRHR enhancer 39
Cc1cccc(C)c1N(CCCc1cccnc1)C(=O)[C@@H](C)N	none (no result: TRHR enhancer, TRHR agonist, TRPML1 blocker, TRPML1 ag)
CC1C/C(=C/c2cccn2C)C(=O)/C(=C/c2cccn2C)C1 (configuration not stated)	TRHR enhancer 35, TRHR agonist 82
COc1cc(Cl)c(NC(=O)CCS(=O)(=O)c2ccc3c(c2)NC(=O)CO3)c(OC)c1	TRHR enhancer 31
Cc1c([C@H]2[C@@H](CC#N)C2(C)C)c2ccccc2n1C	none
O=C(NCc1ccccn1)c1n[nH]c2ccccc12	TRHR enhancer 39
COc1ccc(OC)c(-c2cc(Cl)c3c(c2)CC(CNC(=O)C(C)N2CCOCC2)O3)c1 (configuration not stated)	none (no result: TRHR enhancer, TRHR agonist, TRPML1 blocker, TRPML1 ag)
Cc1cnc(-n2ncc(C(=O)N(C)CC3CCCN(C)C3)c2C2CC2)nc1-c1cccs1 (configuration not stated)	none (no result: TRHR enhancer, TRHR agonist, TRPML1 blocker, TRPML1 ag)
CC(C)c1onc(C(=O)NCc2ccccn2)c1[N+](=O)[O-]	TRHR enhancer 31
Brc1ccc(-c2csc(NNC3=NCCCCC3)n2)cc1	none
CCn1c(-c2cccc(OC)c2)nc2cc(NC(C)=O)cc(C(=O)N3CCC[C@H]3C(=O)OC)c21	none (no result: TRHR enhancer, TRHR agonist, TRPML1 blocker, TRPML1 ag)
c1ccc(-n2nnnc2SCCCSc2nc3ccccc3s2)cc1	TRHR enhancer 34
CC1C/C(=C/c2ccncc2)C(=O)/C(=C/c2ccncc2)C1 (configuration not stated)	none
Cc1ccc(NC(=O)c2nc[nH]c2C(=O)N[C@@H](C)c2ccccc2)cc1	none
S=C(c1ccc(-c2ccccc2)cc1)N1CCOCC1	TRHR enhancer 34
Cc1ncoc1C(=O)N1CCCC(C(=O)Nc2cccc(-c3ccc(F)cc3)c2)C1 (configuration not stated)	TRPML1 ag 53
Cc1ccc(CNc2nc(-c3ccco3)nn2C(=O)c2ccccc2[N+](=O)[O-])cc1	TRHR enhancer 37
O=c1c(O)c(-c2cccs2)oc2ccc(Cl)cc12	TRHR enhancer 77, TRHR agonist 168, TRPML1 ag 59
CS(=O)(=O)c1ccc2nc(NC(=O)c3ccc(=O)[nH]c3)sc2c1	none
C[C@@H]1CN(Cc2ccc3c(c2)CN(Cc2coc4ccccc4c2=O)CCO3)C[C@H](C)O1	none (no result: TRHR enhancer, TRHR agonist, TRPML1 blocker, TRPML1 ag)
COc1ccc2c(c1)OC(C)CN(CCNC(=O)c1cc3cc(F)ccc3[nH]1)C2 (configuration not stated)	none (no result: TRHR enhancer, TRHR agonist, TRPML1 blocker, TRPML1 ag)
CC(=O)c1c(C)n(-c2ccc(Cl)cc2)c2ccc(O)cc12	TRHR enhancer 39
CCC1(C2CCN(Cc3c(C)[nH]c4ccccc34)CC2)NC(=O)N(Cc2ccc3c(c2)OCO3)C1=O (configuration not stated)	none (no result: TRHR enhancer, TRHR agonist, TRPML1 blocker, TRPML1 ag)
COc1ccc2ccccc2c1CN1CCc2nnc(CNC(=O)c3cccc(F)c3)n2CC1	none (no result: TRHR enhancer, TRHR agonist, TRPML1 blocker, TRPML1 ag)
O=C(CSc1nc2ccc(NC(=O)CSc3nnnn3-c3ccccc3)cc2s1)Nc1ccccc1	none
O=C(O)CCCNC(=O)CCCn1nnc2ccccc2c1=O	TRHR enhancer 32
C[C@@H](NC(=O)c1[nH]cnc1C(=O)Nc1ccccc1)c1ccccc1	TRHR enhancer 36
COc1cccc(CNC(=O)c2cccc(NC(=O)CC3SC(N4CCCCC4)=NC3=O)c2)c1 (configuration not stated)	TRHR enhancer 36, TRPML1 blocker inconclusive
CC(C)C(NC(=O)c1ccccc1Br)c1ccccc1 (configuration not stated)	none
CC(NCCC1(Cc2ccccc2Cl)CCOC(C)(C)C1)c1cccs1 (configuration not stated)	none
COc1ccccc1CNS(=O)(=O)c1cc2c3c(c1)CCN3C(=O)CC2	TRHR enhancer 30!
CN1/C(=C\C=C2/SC(=S)N(CC(=O)O)C2=O)C(C)(C)c2ccccc21	TRHR agonist 112
COc1ccc(CN(C(=O)c2nsc(Cl)c2Cl)C(C(=O)NC2CCCC2)c2ccc(C)cc2)cc1 (configuration not stated)	TRHR enhancer 37
COc1cc([N+](=O)[O-])c2ncccc2c1	none
CCCCCCn1c(=O)[nH]c2nc3cc(N)c(C)cc3nc2c1=O	TRPML1 ag 70
CC(=O)c1ccc(S(=O)(=O)Nc2ccc(-c3ccc(N4CCCCC4)nn3)cc2)cc1	TRHR enhancer 31
Cc1ccc(-c2nnc(Nc3ccc(O)cc3)c3ccccc23)cc1S(=O)(=O)N1CCCCC1	TRHR enhancer 30
CCC(=O)NCc1nc(-c2cccc(NC(=O)c3ccc(C)s3)c2)oc1C	none (no result: TRHR enhancer, TRHR agonist, TRPML1 blocker, TRPML1 ag)
COc1ccc2cc(C(=O)N/N=C/c3sc4ccccc4c3O)ccc2c1	TRHR agonist 33, TRPML1 ag inconclusive
CCOC(=O)C1=C(C)NC(=O)CC1c1ccccc1 (configuration not stated)	TRHR enhancer 40
O=c1c2[nH]c3ccsc3c2cnn1Cc1ccccc1F	none (no result: TRPML1 blocker, GRP78 ERSR act, TRPML1 ag)
COc1ccc2c(c1)OC(C)CN(CCNC(=O)c1ccc(-n3cccn3)cc1)C2 (configuration not stated)	none (no result: TRHR enhancer, TRHR agonist, TRPML1 blocker, TRPML1 ag)
COc1cc(NC(=O)c2c(C)nn(-c3ccc(F)cc3)c2-n2cccc2)cc(OC)c1	TRHR agonist 42
O=C(CCn1c(=O)[nH]c2ccccc21)NCC1Cc2cc(Cl)cc(-c3ccncc3)c2O1 (configuration not stated)	none (no result: TRHR enhancer, TRHR agonist, TRPML1 blocker, TRPML1 ag)
O=C(c1cc(C2CC2)nn1-c1ccccc1)N1CCN(c2ccc(O)cc2)CC1	TRHR enhancer 30
COC(=O)c1cc(NC(=O)CSc2nnc(N)s2)ccc1Cl	TRHR enhancer 34
COc1ccc(C(CNC(=O)c2cccc(S(=O)(=O)Nc3ccc(F)cc3)c2)N(C)C)cc1 (configuration not stated)	TRHR enhancer 33
CCC1C(=O)NCCN1Cc1ccc2c(c1)CN(Cc1cccc(OC)c1OC)CCO2 (configuration not stated)	none (no result: TRHR enhancer, TRHR agonist, TRPML1 blocker, TRPML1 ag)
COc1ccc(C2(c3ccc(OC)cc3)NC(=O)N(CC(=O)Nc3ccccc3C)C2=O)cc1	TRHR enhancer 36
C[C@@H](NC(=O)c1nc[nH]c1C(=O)NCC(=O)OCc1ccccc1)c1ccccc1	TRHR enhancer 30
Cc1cc2c(s1)c1cnn(Cc3ccc(C(C)(C)C)cc3)c(=O)c1n2C	none (no result: TRPML1 blocker, GRP78 ERSR act, TRPML1 ag)
COCCCNc1c2c3c(cccc3[nH]c1=O)C(=O)c1ccccc1-2	TRPML1 ag 113
Cc1ccc(-n2c(C)cc(/C=N/NC(=O)Cn3c4ccccc4c(=O)c4ccccc43)c2C)cc1	TRHR enhancer 33
COc1ccc2c(c1)CCc1cnc(-n3ncc(C(=O)NCC(C)(C)CN(C)C)c3C)nc1-2	none (no result: TRHR enhancer, TRHR agonist, TRPML1 blocker, TRPML1 ag)
CC1C(=O)N2CCCc3cc(S(=O)(=O)Nc4ccccc4C(N)=O)cc1c32 (configuration not stated)	TRHR enhancer 32
